We go through 15 compounds from PubChem BioAssay (NCI).

What all share (assay): NCI-60 one-dose screen, 48 h (100 = growth as untreated, 0 = no growth, -100 = all killed)
Conditions in all cases: 10 µM

Assay [1] relates to HCT-15 colon.
Assay [2] relates to HT29 colon.
Assay [3] deals with SNB-75 CNS.
Assay [4] concerns SNB-19 CNS.
In assay [5] the test system is U251 CNS.
For assay [6], the system named is SK-MEL-5 melanoma.
Assay [7] has as its system UACC-62 melanoma.
Assay [8] concerns SK-MEL-28 melanoma.
The test system of assay [9] is PC-3 prostate.
For assay [10], the system named is LOX IMVI melanoma.

Structures are written as SMILES. The panel holds about 83,000 compounds, 20% with a hit somewhere; the sample as a whole holds those more often.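 The endpoint reported here, percent growth, reads 100 for growth as untreated, 0 for no net growth and -100 for all cells dead.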 Values without a mark were called inactive. Calls of active or inactive are those of the source. How the source made its calls: active means growth percent below 10; inactive means the rest.

On to `O=c1oc2c(cc1-c1ccc(F)cc1)C(O)Oc1ccccc1-2` (centres undefined), for which the growth in assay [1] was 63.4%; in [2], 66.8%; in [3] it was 63.4%; in assay [4], 95.9%; in assay [5] it was 67.4%; in assay [6] it was 34.8%. Further, the growth in [7] was 44.5%; in assay [8], 88.6%.
Consider `Cc1ccc(S(=O)(=O)N/N=C2\CCCc3ccccc32)cc1`, for which the growth is 109% in [1]; 115% in assay [2]; 92.4% in assay [3]; 94.6% in assay [4]; 90.3% in [9]; 103% in assay [6]. Besides, the growth is 92.9% in assay [7], 94.8% in [10] and 105% in assay [8].
For `N#Cc1c(-c2ccc(Cl)cc2)n(O)c2ccccc12`, the growth in assay [1] is 22.6%; in assay [2], 82.8%; in [3], 12.5%; in [4], 11%; in assay [9], 41.2%; in assay [6], -57.5% (active). Also, the growth is 8.34% (active) in assay [7], 23.8% in [10] and 15.6% in assay [8].
With `Cc1c2c[n+](C(C)C)ccc2c(C)c2c1[nH]c1ccccc12`, the growth in assay [1] was 87.7%; in assay [2], 21.5%; in [3], 41%; in assay [4], 4.83% (active); in assay [5] it was 13.6%; in assay [6], -63.4% (active). Moreover, the growth in [7] is 10.5%; in assay [10] it was 40.7%; in assay [8], 15.7%.
Regarding `NC1=CC(=O)C(=O)c2cccnc21`, the growth was 66.7% in assay [1]; 103% in assay [2]; 45.5% in assay [3]; 66.5% in [4]; 78.2% in assay [9]; 21% in assay [6]. Besides, the figures for the growth in assay [7], in [10] and in [8] were 88.3%, 25.9% and 83.7%, respectively.
Turning to `COc1ccc(C2CC(c3cc(OC)c(OC)c(OC)c3)=NN2)cc1` (centres undefined), the growth in assay [1] is 36.2%; in assay [2], 29.9%; in assay [3], 68.5%; in assay [4], 68.3%; in assay [5], 26.2%; in assay [6] it was 81.4%. The growth in assay [7] is 67%; in assay [10], 43.9%; in assay [8], 113%.
Consider `O=c1cn[nH]c2ccc(Br)cc12`, for which the growth is 104% in assay [1]; 95.7% in assay [2]; 96.2% in assay [3]; 106% in [4]; 95.4% in [9]; 100% in assay [6]. Also, the growth in assay [7] is 112%; in [10], 97.2%; in assay [8], 123%.
On to `CCn1c2ccc(O)cc2c2c(C)c3c[n+](C)ccc3c(C)c21`, for which the growth was 81.2% in assay [1]; 55.8% in assay [2]; 31% in assay [3]; -3.45% (active) in [4]; 3.41% (active) in assay [5]; 7.6% (active) in [6]. The growth in assay [7] was 16.6%; in [10], 62.2%; in [8], 31.8%.
Consider `CCOC(=O)CN(c1sc(C)c(C)c1C(=O)OCC)S(=O)(=O)c1ccc(C)cc1`, for which the growth in assay [1] is 99.3%; in assay [2] it was 111%; in assay [3], 91.7%; in [4], 86.6%; in [9], 74.5%; in [6], 73.2%. Moreover, the growth in assay [7] was 68.2%; in assay [10], 87.4%; in assay [8], 102%.
Take `COc1cc2c(cc1NC(=O)C(Cl)Cl)-c1ccc(NC(=O)C(Cl)Cl)cc1C2`: the growth in assay [1] is -7.21% (active); in [2], -35.3% (active); in assay [3], -29.6% (active); in [4] it was 3.35% (active); in assay [9], 18.8%; in assay [6], 22.5%. Besides, the growth in [7] was -22.2% (active); in assay [10], 67%; in assay [8] it was -54.7% (active).
In the case of `O=C(CCCCNC(=O)c1nc(-c2ccccc2)n(-c2ccccc2)n1)NO`, the growth was 91.3% in [1]; 73.6% in assay [2]; 70.8% in assay [3]; 86% in assay [4]; 65.9% in assay [5]; 62.2% in [6]. Further, the growth in assay [7] was 37.5%; in assay [10], 96.9%; in [8], 75.2%.
As to `Cc1cc(O)ccc1C1=NN(c2ccc(S(C)(=O)=O)cc2)C(=O)CC1`, the growth was 44.9% in [1]; 38.9% in assay [2]; 75.2% in [3]; 78.2% in assay [4]; 77.9% in assay [9]; 68.3% in [6]. Moreover, the growth in [7] was 52.9%; in assay [10] it was 67.5%; in assay [8], 81.2%.
Take `CC(=O)Nc1ccc(S(=O)(=O)c2ccnc3cc(Cl)ccc23)cc1`: the growth in [1] was 63.8%; in [2] it was 93.7%; in assay [3] it was 76.5%; in [4], 102%; in [9], 96%; in assay [6] it was 71.8%. The results for the growth in [7], in assay [10] and in [8] were 77.7%, 73.7% and 78.1%, respectively.
Regarding `CCn1cc(CNc2ccc(C(=O)Nc3ccc4ccccc4c3)cc2)c(C)n1`, the growth in assay [1] was 55.8%; in assay [2] it was 75.7%; in assay [3] it was 71.8%; in assay [4] it was 77.6%; in [5] it was 84.5%; in [6], -31.5% (active). Also, the growth in assay [7] was 60%; in [10], 62.5%; in assay [8], 77.8%.
For `O=C1CCn2c1c(O)c1ccccc1c2=O`, the growth is 114% in assay [1]; 108% in assay [2]; 86.6% in assay [3]; 110% in [4]; 100% in assay [9]; 103% in assay [6]. Moreover, the growth in assay [7] was 113%; in [10] it was 107%; in assay [8], 107%.
